ATXN2 expr inh: Primary qHTS for Inhibitors of ATXN expression; HEK-293 ATXN2-luciferase reporter, luminescence, 24 h; Potency, µM (series often up to 57 µM), for inactives: at the highest dose activity change, negative = inhibition, usual class: inhibitors; 0.72% of 360,000 active; further: on the % scale 0 is the no-effect control and ±100 the full control effect; nearly all actives have a fitted effect of over 55% in size
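ATXN2-luciferase reporter cells (luciferase flanked by upstream and downstream ATXN2 gene portions) were treated 24 h at 37 °C with compounds at up to 57 uM. SteadyGlo luminescence gave expression; GF-AFC fluorescence gave viability.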
ATXN viability: Viability Counterscreen for Primary qHTS for Inhibitors of ATXN expression | S2 cells (HEK-293 line with an ATXN2-luciferase reporter) viability, CellTiter-Fluor protease fluorescence, 24 h | Potency, µM (top dose mostly 56.7 µM), hits mostly cytotoxic | 0.49% of 400,000 active | AID 651635, 2014; further: nearly all actives have a fitted effect of over 40% in size
TGFb inhibitor: qHTS for Inhibitors of TGF-b; HepG2 CAGA-GFP TGF-b/SMAD3 reporter, GFP fluorescence, 18 h; TGF-beta stimulated, 500 pg/mL final; Potency, µM (series often up to 46.1 µM), for inactives: top-dose activity, negative = inhibition, usual class: inhibitors; 1.2% of 410,000 active; further: on the % scale 0 is the no-effect control and ±100 the full control effect; nearly all actives have a fitted effect of over 65% in size
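Smad-responsive CAGA-GFP expression was quantified in HEPG2 cells exposed to compounds and 500 pg/mL final TGF-beta for 18 h at 37 degrees C; unstimulated wells defined full inhibition.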
KB-3-1 tox: qHTS assay for MDR1-selective chemotherapeutics: Primary screen using the parental adenocarcinoma cell KB-3-1. KB-3-1 viability, CellTiter-Glo ATP luminescence, 72 h. Potency, µM (highest dose often 46.1 µM), hits mostly cytotoxic. 1.4% of 400,000 active; further: on the % scale 0 is the no-effect control and ±100 the full control effect; nearly all actives have a fitted effect of over 60% in size
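Screening of KB-3-1 cells (DMEM, 10% FBS, phenol-red free) ran from lowest to highest compound concentration; after 72 h at 37 °C viability was read luminescently and curves fitted.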
HepG2 viability: qHTS for Inhibitors of TGF-b: Cytotox Counterscreen; HepG2 CAGA-GFP viability, ATP luminescence, 18 h; 0.76% of 410,000 active; AID 588856, 2011; Potency, µM (highest dose often 46.1 µM), without a hit: top-dose activity change, negative = cytotoxicity, hits mostly cytotoxic
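CellTiter-Glo luminescence gave cytotoxicity after 18 hours at 37 degrees C. The cells were HepG2 CAGA-GFP in 1% FBS DMEM, stimulated with 500 pg/mL TGF-beta after compound addition. %Activity was normalised to no-cell wells (complete cell-killing) and DMSO (no toxicity), and curves were fitted and classified.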
KB-V1 MDR tox: qHTS assay for MDR1-selective chemotherapeutics: Primary screen using the drug-selected MDR subline cells KB-V1; KB-V1 MDR cells viability, CellTiter-Glo, 72 h; Potency, µM (highest dose often 46.1 µM), usual class: cytotoxic; 3.4% of 400,000 active; AID 1347076, 2019; further: on the % scale 0 is the no-effect control and ±100 the full control effect; nearly all actives have a fitted effect of over 60% in size
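Following 72 h at 37 degrees C with compound, KB-V1 cell viability was read by CellTiter-Glo luminescence, medium being phenol-red-free DMEM plus 10% FBS; concentration-response parameters came from normalized, curve-fitted qHTS data.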
Active calls of the source: *; i = inactive; ? = inconclusive; · = no result shown; [ ] = remark or other dose. Only some compounds are listed: those with a hit (about 5.9% of all), similar ones and a draw of the others. The call rests on the fitted dose curve; in most records, active means well fitted curve in the direction sought with a large enough effect; inconclusive means small, poorly fitted or top-dose-only effect, or another doubt; inactive means no such curve, though single readings can be large; an effect the other way counts as inactive or inconclusive. Potency means the concentration at half of the fitted maximal effect.

SMILES	ATXN2 expr inh	ATXN viability	TGFb inhibitor	KB-3-1 tox	HepG2 viability	KB-V1 MDR tox
Cn1c(=O)c2c(nc(SCC(=O)N3CCCCCC3)n2C)n(C)c1=O	1%	i	-11%	i	5%	15µM*
Cc1oc(C(C)(C)C)cc1C(=O)Nc1ccc2c(c1)OCCO2	49%	i	?	i	-2%	21µM*
Oc1ccccc1-c1nc2cnccn2c1Nc1ccc(Cl)cc1	?	?	6.3µM*	i	-106%	i
COC(=O)C1=C(C)NC(C)=C(C(=O)OC)C1C(=O)OCC(=O)NC1CCCCC1C (stereo not drawn)	·	i	-1%	i	1%	i
CC1CCc2c(sc3nc(CN4CCOCC4)nc(Sc4ccccc4)c23)C1 (stereo not drawn)	2%	i	-11%	i	-2%	8.2µM*
CCOc1ccc(N2CC(c3nc(-c4cc(OC)c(OC)c(OC)c4)no3)CC2=O)cc1 (stereo not drawn)	-7%	i	-32%	i	-30%	i
CCN1C(=O)C(CC(=O)Nc2cccc(C(C)=O)c2)S/C1=N\c1ccccn1 (stereo not drawn)	-11%	i	-24%	i	5%	i
Cn1nnnc1N=N/C(=N/Nc1ccccc1)c1ccccc1	2.5µM*	8.9µM*	-8%	i	-36%	?
CC(C)CCNc1nc2c(S(=O)(=O)c3ccc(Br)cc3)nnn2c2ccsc12	·	·	12%	i	-2%	i
Brc1ccc(-c2c[n+]3c(n2-c2ccccc2)SCC3)cc1	-36%	i	-1%	?	-2%	i
NS(=O)(=O)c1ccc(CCN2C(=O)/C(=C\c3ccc(Cl)cc3)SC2=S)cc1	25µM*	·	-15%	?	1%	18µM*
CCCc1cc(=O)[nH]c(SCC(=O)Nc2cc(S(=O)(=O)N3CCOCC3)ccc2Cl)n1	2%	i	0%	i	-50%	i
COc1ccc(Nc2cc(C(=O)NC3CCCC3)c3ccccc3n2)cc1	3%	i	-11%	i	-2%	i
CCc1ccc(NC(=S)/N=C(\N)Nc2nc(C)c3cc(CC)ccc3n2)cc1	-25%	?	?	?	-4%	?
Cc1cccc(-n2c(=O)c3c(c4cc(C)ccc4n3C)n(CC(=O)Nc3ccc(C)cc3C)c2=O)c1	11%	i	9%	i	4%	i
COc1ccc(-c2nc3c4cnn(-c5ccccc5F)c4ncn3n2)cc1	·	·	·	·	-7%	·
COc1cccc(C(=O)NCCc2csc(-c3ccc(Cl)cc3)n2)c1	?	?	13µM*	i	-28%	i
CCN(c1ccccc1)S(=O)(=O)c1ccc(Cl)c(NC(=O)CN(C)Cc2cccc(F)c2)c1	-12%	i	-11%	?	-10%	16µM*
COc1c(C(=O)Nc2ccc(Cc3ccncc3)cc2)ccc2ccccc12	-9%	i	?	13µM*	-12%	2.9µM*
Cc1ccc(S(=O)(=O)Nc2ccc(Nc3nccn4c(-c5ccc6ccccc6c5)cnc34)cc2)cc1	16%	i	?	i	4%	12µM*
O=S1(=O)N=C(Oc2ccc(C(F)(F)F)cc2)c2ccccc21	·	·	·	?	·	i
O=C(Cc1ccc2c(c1)OCCO2)N1CCN(S(=O)(=O)c2cccc(Cl)c2Cl)CC1	-5%	?	?	i	-5%	23µM*
CCN(CC)c1ccc(/C=N/N(c2ccccc2)c2ccccc2)c(O)c1	9%	i	-2%	i	8%	16µM*
CC1CCn2c(nc3cc(C(=O)NCc4ccc(F)cc4)ccc32)C1 (stereo not drawn)	·	·	-7%	·	-2%	·
Cc1cnc(Nc2ccc(OCCN3CCCC3)cc2)nc1Nc1cccc(S(=O)(=O)NC(C)(C)C)c1	4%	·	·	·	·	·
SMILES	ATXN2 expr inh	ATXN viability	TGFb inhibitor	KB-3-1 tox	HepG2 viability	KB-V1 MDR tox
CCC1(C)NC(=O)N(CC(=O)c2cc(C)n(C3CC3)c2C)C1=O (stereo not drawn)	25%	i	-4%	i	1%	i
c1ccc2c(N3CCCCCC3)nc(-c3ccncc3)nc2c1	?	?	-16%	i	-35%	18µM*
COc1ccccc1OCC(=O)NC1CCCc2ccccc21 (stereo not drawn)	-18%	i	-10%	i	-15%	i
Cc1ccnc2ccc(F)cc12	·	·	1%	i	10%	i
COc1ccc(C(C)=O)cc1CC1(C)C(=O)Nc2ccc(OC(F)(F)F)cc21 (stereo not drawn)	-17%	i	-7%	i	-18%	i
O=C(CNC(=O)c1cccc(F)c1)N/N=C/c1cc(Br)ccc1OC(=O)/C=C/c1ccco1	28µM*	i	?	?	-26%	i
Cc1nc(-c2ccc3c(c2)CCC(=O)N3)cs1	49%	i	-7%	?	-194%	1.3µM*
COc1ccc(-c2ccc3[nH]c4c(c3c2)CCN2C[C@@H]([C@H](C)O)[C@@H](N(C)C(=O)Nc3cc(Cl)cc(Cl)c3)C[C@@H]42)cc1	-1%	·	?	i	-63%	?
COc1ccc2cc(-c3cc(C(=O)O)c4ccccc4n3)ccc2c1	?	i	-3%	15µM*	-57%	i
COC(=O)c1cccc(Nc2c3c(nc4ccccc24)CCC3)c1	-31%	i	-27%	21µM*	-29%	18µM*
COc1cccc(NC(=O)N2CCc3nc(NCc4cccc(Oc5ccccc5)c4)ncc3C2)c1	-27%	i	?	8.2µM*	-27%	?
Cc1nn2cnc3sc4c(c3c2nc1=O)CCCC4	4%	i	-1%	i	2%	i
COc1ccc(C=C(C(C)=O)C(=O)c2ccccc2)cc1	-19%	i	-9%	i	-23%	i
COc1ccc(-c2cc(-c3ccc(OC)c(OC)c3)n[nH]2)c(O)c1	127%	i	-25%	?	-6%	2.6µM*
COc1cc(=O)n2c(c1C(=O)N(C)Cc1nonc1C)CCN(Cc1cc(C)ccc1C)CC2	·	i	·	·	·	·
Cc1nc2cc(-c3sccc3-n3cccc3)nn2c(C)c1C	21%	?	13%	i	5%	16µM*

Assay outcomes (PubChem)
